Hit rate of the full screen: of about 290,000 compounds, about 570 (0.2%) were called active. Not shown: some 1% with an inconclusive outcome. Rule as the data show it: active = inhibition mostly above about 51% (no sharp cut-off); inconclusive = no clear call, values can overlap the other calls; inactive = mostly below about 53%. Shown is part of a subset that was picked to be rich in actives.
Molecular target: Voltage-dependent N-type calcium channel subunit alpha-1B (Homo sapiens) (UniProt Q00975)
Assay: inhibitors of Mint1-CaV2.2 protein interaction, biochemical, HTRF (AID 2073)
Settings: at 20 µM, stronger effect = higher value

Voltage-dependent N-type calcium channel subunit alpha-1B (Homo sapiens), sequence (Q00975 whole entry, looked up): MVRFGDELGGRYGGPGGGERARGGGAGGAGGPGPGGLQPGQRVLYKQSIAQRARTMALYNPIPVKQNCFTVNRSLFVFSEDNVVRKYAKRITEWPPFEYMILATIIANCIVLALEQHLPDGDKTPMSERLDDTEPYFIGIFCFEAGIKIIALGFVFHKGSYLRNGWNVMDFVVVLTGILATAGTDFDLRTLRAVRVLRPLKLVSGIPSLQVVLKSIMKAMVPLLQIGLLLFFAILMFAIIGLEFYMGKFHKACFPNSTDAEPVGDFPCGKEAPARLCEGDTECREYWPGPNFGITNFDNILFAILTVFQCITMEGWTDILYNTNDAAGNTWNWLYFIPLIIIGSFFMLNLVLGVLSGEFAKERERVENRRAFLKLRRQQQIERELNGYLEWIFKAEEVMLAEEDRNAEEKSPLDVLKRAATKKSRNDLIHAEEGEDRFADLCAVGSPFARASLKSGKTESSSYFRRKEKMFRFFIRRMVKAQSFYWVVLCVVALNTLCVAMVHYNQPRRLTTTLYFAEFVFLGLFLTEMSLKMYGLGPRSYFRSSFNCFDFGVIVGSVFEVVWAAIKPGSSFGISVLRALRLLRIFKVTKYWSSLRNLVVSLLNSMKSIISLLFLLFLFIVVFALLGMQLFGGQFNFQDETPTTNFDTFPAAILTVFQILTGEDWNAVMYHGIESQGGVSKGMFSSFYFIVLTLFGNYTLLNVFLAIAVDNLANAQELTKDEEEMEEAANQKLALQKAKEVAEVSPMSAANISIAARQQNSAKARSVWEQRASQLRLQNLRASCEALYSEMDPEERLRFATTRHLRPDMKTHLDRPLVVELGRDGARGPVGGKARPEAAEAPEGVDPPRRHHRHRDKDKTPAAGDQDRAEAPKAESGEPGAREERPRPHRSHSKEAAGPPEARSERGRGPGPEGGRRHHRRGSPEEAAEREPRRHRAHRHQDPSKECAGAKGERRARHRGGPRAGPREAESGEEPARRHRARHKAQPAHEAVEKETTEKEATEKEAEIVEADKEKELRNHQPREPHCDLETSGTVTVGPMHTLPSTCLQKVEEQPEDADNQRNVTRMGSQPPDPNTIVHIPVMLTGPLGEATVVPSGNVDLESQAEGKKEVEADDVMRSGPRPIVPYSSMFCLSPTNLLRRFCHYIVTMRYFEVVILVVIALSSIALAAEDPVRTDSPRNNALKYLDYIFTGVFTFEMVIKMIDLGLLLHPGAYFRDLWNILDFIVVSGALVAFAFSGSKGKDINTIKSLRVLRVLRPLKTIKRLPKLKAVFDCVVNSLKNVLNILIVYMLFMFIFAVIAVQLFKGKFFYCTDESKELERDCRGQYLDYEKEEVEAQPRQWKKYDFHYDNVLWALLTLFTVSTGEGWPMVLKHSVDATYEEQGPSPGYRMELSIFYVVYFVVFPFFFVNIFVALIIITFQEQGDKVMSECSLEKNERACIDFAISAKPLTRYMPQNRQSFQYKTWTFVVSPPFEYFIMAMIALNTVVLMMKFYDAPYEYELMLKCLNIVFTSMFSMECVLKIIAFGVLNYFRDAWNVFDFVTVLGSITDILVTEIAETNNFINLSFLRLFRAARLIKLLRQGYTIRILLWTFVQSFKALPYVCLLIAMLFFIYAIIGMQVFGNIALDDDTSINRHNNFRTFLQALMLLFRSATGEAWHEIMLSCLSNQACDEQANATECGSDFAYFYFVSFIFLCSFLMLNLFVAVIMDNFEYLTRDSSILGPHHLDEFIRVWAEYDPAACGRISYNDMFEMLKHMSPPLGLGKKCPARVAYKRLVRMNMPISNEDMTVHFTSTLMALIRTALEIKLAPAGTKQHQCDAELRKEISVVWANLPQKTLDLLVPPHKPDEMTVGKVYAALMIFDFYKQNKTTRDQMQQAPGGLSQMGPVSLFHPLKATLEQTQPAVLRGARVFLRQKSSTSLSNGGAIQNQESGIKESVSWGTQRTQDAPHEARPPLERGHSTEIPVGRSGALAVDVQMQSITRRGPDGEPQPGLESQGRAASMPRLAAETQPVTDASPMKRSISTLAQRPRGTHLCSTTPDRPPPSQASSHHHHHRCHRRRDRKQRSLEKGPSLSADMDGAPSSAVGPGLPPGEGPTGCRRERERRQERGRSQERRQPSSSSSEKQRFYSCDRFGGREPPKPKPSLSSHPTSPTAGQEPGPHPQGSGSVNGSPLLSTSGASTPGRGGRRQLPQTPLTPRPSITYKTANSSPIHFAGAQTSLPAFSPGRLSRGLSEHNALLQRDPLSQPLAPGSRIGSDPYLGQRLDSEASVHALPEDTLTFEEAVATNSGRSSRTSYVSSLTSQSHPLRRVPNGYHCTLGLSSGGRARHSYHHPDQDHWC

SMILES	inhibition	inhibition (measured here: average of repeat tests) [%]
Cc1ccc(NS(=O)(=O)c2cc([N+](=O)[O-])ccc2N/N=C/c2sc(N3CCOCC3)nc2-c2ccccc2)c(C)c1	31.1% (inactive)	
Cc1cccc(C=Nc2ccc3c4c(cccc24)CC3)c1O	7.8% (inactive)	
Cc1ccc(S(=O)(=O)N2CCN(S(=O)(=O)c3ccccc3)C2)cc1	-0.6% (inactive)	
Cc1nc2ccc(NC(=O)N3CCCCC3)cc2nc1C	40.3% (inactive)	
CCOc1ccc(C(=O)NCC(=O)OCC(=O)c2ccc3c(c2)-c2ccccc2C3)cc1	18.8% (inactive)	
COc1ccc(C2=CC(c3c(C)nn(-c4ccccc4)c3Cl)n3nnnc3N2)cc1OC (stereo unspecified)	24.3% (inactive)	
O=C(N/N=C/c1ccc([N+](=O)[O-])o1)c1cc(-c2ccncc2)nc2ccccc12	20.1% (inactive)	
CC(C)N(C(=O)Nc1ccc2nsnc2c1)C(C)C	60.7% (active)	
O=c1c(Cl)nc2cc(Cl)ccc2n1CCNc1ncc(C(F)(F)F)cc1Cl	-81.2% (inactive)	
O=C1OC(c2ccc(F)cc2)=C/C1=C\c1ccc([N+](=O)[O-])o1	73% (active)	
CCCN1C(=O)c2cccc3c(N4CCCCC4)ccc(c23)C1=O	11.8% (inactive)	
O=C(COC(=O)c1ccc(NS(=O)(=O)c2cccs2)cc1)NCc1ccco1	59.4% (active)	
COc1ccc2c(c1)CCc1cc(C(=O)N3CCN(c4ccc(N5CCOCC5)nn4)CC3)sc1-2	13.6% (inactive)	
O=C(N/N=C/c1cccc([N+](=O)[O-])c1)c1cc(-c2ccc3c(c2)OCO3)n[nH]1	3.3% (inactive)	
COc1ccc(NC(=S)Nc2cccc3cnccc23)cc1	77.7% (active)	
CNC(=S)N(CCc1cccc(C)c1)Cc1cc2cc(OC)c(OC)cc2[nH]c1=O	46.2% (inactive)	
COc1cc(C2CC(=O)N3CN(Cc4ccco4)CSC3=C2C#N)ccc1OCc1ccccc1 (stereo unspecified)	84.8% (active)	
Cc1ccc(S(=O)(=O)N2CCN(CCNC(=O)C(=O)NCc3ccccc3)CC2)cc1	-2.1% (inactive)	
C=CCNC(=O)/C(C#N)=C/c1cn(-c2ccccc2)nc1-c1ccc(OC)c([N+](=O)[O-])c1	25.3% (inactive)	
Nc1c(C(=O)Nc2ccccc2)sc2nc3c(c(-c4ccco4)c12)CCC3	29.5% (inactive)	
Cc1ccc(N(C(=O)c2ccco2)C(C(=O)NC2CCCC2)c2cccnc2)cc1 (stereo unspecified)	-0.3% (inactive)	
CC(=O)Nc1ccc(NC(=O)COC(=O)c2cnccn2)cc1	15.7% (inactive)	
COc1cc2ccccc2nn1	22.3% (inactive)	

SMILES	inhibition	inhibition (measured here: average of repeat tests) [%]
O=C(N/N=C/c1ccccc1)c1ccc(CN2C(=O)c3cccc4cccc2c34)cc1	36.4% (inactive)	
CCCn1c(O)c(C=Nc2ccccc2)sc1=S	35.6% (inactive)	
COc1cc(CNc2ccc3[nH]c(=O)[nH]c3c2)cc(Cl)c1OCC(=O)NC(C)(C)C	51.8% (active)	
COc1ccc(N=C2S/C(=C\c3ccc(OCC(=O)O)cc3)C(=O)N2CCc2c[nH]c3ccccc23)cc1	35.3% (inactive)	
Cc1ccc2c(Cl)cc(Cl)c(OCC(=O)NC(=O)NCc3ccco3)c2n1	17.4% (inactive)	
CCN(CC)CCN(C(=O)c1ccc2c(c1)OCCO2)c1nc2ccc(C)cc2s1	-5.5% (inactive)	
CC1(C)CC(NC(=O)c2ccccc2C(=O)NC2CC(C)(C)NC(C)(C)C2)CC(C)(C)N1	32.5% (inactive)	
COc1cccc(N=c2oc3ccccc3cc2-c2nc3ccccc3[nH]2)c1	17.1% (inactive)	
Cc1cc(C)c(C#N)c(N2CCN(S(=O)(=O)Cc3ccccc3)CC2)n1	1% (inactive)	
CCc1ccc(CN2CCC(n3nccc3NC(=O)c3ccc4c(c3)OCO4)CC2)cc1	2.8% (inactive)	
O=C(NC1CC1)c1cc(-c2ccco2)nc2ccccc12	38.6% (inactive)	
CC1(C)Cc2nc3sc(C(=O)NCCCO)c(N)c3cc2CS1	30.6% (inactive)	
O=S(=O)(c1ccc(F)cc1)N1CCN(c2ccc(-c3ccccc3)nn2)CC1	41.9% (inactive)	
COc1ccc(N2C(=O)NC(=O)C2=O)cc1	-3.9% (inactive)	
Cc1cc(Cl)ccc1N=C1N=C(N)c2ccccc21	-3.2% (inactive)	
COc1cc(C(=O)NCCC(=O)NCCCN2CCCCC2)cc(OC)c1OC	-4% (inactive)	
Cc1c(NC(=O)C2(C)CCCCC2)c(=O)n(-c2ccccc2)n1C	-0.1% (inactive)	
Cc1c(CC(=O)NCC(=O)NCC(=O)O)c(=O)oc2cc3c(cc12)CCC(C)(C)O3	16.3% (inactive)	
COc1ccc(OC)c(NC(=O)CCC(=O)N(Cc2ccc(OC)c(OC)c2)c2nccs2)c1	0.5% (inactive)	
Cc1nc2sc(C(c3cccc(F)c3)N3CCN(C(=O)c4ccco4)CC3)c(O)n2n1 (stereo unspecified)	3.9% (inactive)	
NC(=S)n1[nH]c(-c2ccc([N+](=O)[O-])cc2)c(N=Nc2ccc(O)cc2)c1=O	-5.9% (inactive)	
COc1ccccc1OCC(=O)N/N=C/C=C/c1ccc([N+](=O)[O-])o1	54.5% (active)	
O=C(NCCCN1CCOCC1)c1sc2cc(Cl)ccc2c1Cl	-10.3% (inactive)	

SMILES	inhibition	inhibition (measured here: average of repeat tests) [%]
Cc1cccc(NC(=O)CCN2C(=O)C3C4C=CC(C4)C3C2=O)n1 (stereo unspecified)	22% (inactive)	
Cc1cc(N2CCC(C(=O)NC3CCCCC3)CC2)nc(-c2ccccc2)n1	-4% (inactive)	
COC(=O)C1=C(C(=O)OC)[C@@H]2N(C)c3ccc(OC)cc3[C@@]23C[C@@H](C(=O)OC)N(C(=O)c2ccc(Br)cc2)C3=N1	6.3% (inactive)	
CS(=O)(=O)N(CC(=O)N1CCCC1)Cc1ccc(Cl)c(Cl)c1	9.7% (inactive)	
CC1(C)Cc2c(c(-c3ccco3)nc3sc4c(NCCCO)ncnc4c23)CO1	5.3% (inactive)	
Cc1cccc(N/N=C2/COC(C)(C)CC2=O)c1	4.2% (inactive)	
N#Cc1c(-c2ccco2)cc(-c2ccccc2)[nH]c1=O	48.2% (inactive)	
O=C(Nn1cnnc1)c1csc2ccccc12	-11.1% (inactive)	
CNC(=S)NNC(=O)c1c(C)nc2cc(C)ccn12	0.7% (inactive)	
N#Cc1c(-c2ccccc2)cc(-c2ccco2)c(C#N)c1N	53.5% (active)	
Cc1ccc(-c2nc(C=Nc3ccccc3)c(O)o2)cc1	-6.2% (inactive)	
COc1ccc(-c2cc(-c3ccco3)[nH]c(=O)c2C#N)cc1	24.8% (inactive)	
O=C(CSc1cccc2cccnc12)Nc1ccccc1F	12.1% (inactive)	
CC1CCN(C(=O)c2ccc3c(c2NCCO)C(=O)c2ccccc2C3=O)CC1	-7.6% (inactive)	
COc1cc(CNc2ccc3[nH]c(=O)[nH]c3c2)ccc1OCC(=O)NC(C)(C)C	43.9% (inactive)	
C#CCOCCOCCOCCNc1nc(N2CCN(C(=O)[C@H](Cc3ccc(O)cc3)n3cc([C@@H](N)CC(C)C)nn3)CC2)nc(N2CCN(C(=O)[C@H](Cc3cc4ccccc4[nH]3)n3cc([C@@H](N)CC(C)C)nn3)CC2)n1	22.3% (inactive)	
CC(=O)c1ccc(N2CCN(C(=O)c3ccc(Cl)c(NC4=NC5CS(=O)(=O)CC5S4)c3)CC2)cc1 (stereo unspecified)	3.4% (inactive)	
O=C(CNC(=O)c1ccc(Cl)cc1)N/N=C/C=C/c1ccccc1	2.8% (inactive)	
O=C(Nc1ccc(Cl)cc1)N1CCOC12CCCCC2	-2.6% (inactive)	
O=C1CSC(c2ccccc2)N1c1nnc(C23CC4CC(CC(C4)C2)C3)s1 (stereo unspecified)	1.5% (inactive)	
O=C(Nc1ccc2c(c1)OCO2)C1CC(=O)N(c2cccc(Cl)c2)C1 (stereo unspecified)	-1.9% (inactive)	
CS(=O)(=O)Nc1cccc2[nH]ncc12	6.1% (inactive)	
CCn1c(O)c(/C=C/C=C/C=Nc2ccccc2)sc1=S	1.5% (inactive)	

SMILES	inhibition	inhibition (measured here: average of repeat tests) [%]
Cc1cc(=O)[nH]c(Nc2cccc(C(F)(F)F)c2)n1	-2.3% (inactive)	
Cc1ccc(C)c(NC(=O)CSc2nc3ccc(N4C(=O)c5ccccc5C4=O)cc3s2)c1	-0.7% (inactive)	
CCc1ccc2[nH]c(C(=O)Nc3ccc(Br)c(C)n3)cc2c1	5.3% (inactive)	
COc1nc2ccccc2nc1OC	-4.1% (inactive)	
CCOc1cc(C2CC(=O)N3CN(C4CCCCC4)CSC3=C2C#N)ccc1O (stereo unspecified)	62.4% (active)	
O=C1c2cccc3c(N4CCCCC4)ccc(c23)C(=O)N1CCO	24.6% (inactive)	
CSc1nc(C)cc(-n2cc(F)c(=O)[nH]c2=O)n1	-1.3% (inactive)	
Cc1ncc(CO)c(/C=N/NC(=S)Nc2cccc(Cl)c2)c1O	53.7% (active)	
Cc1cc(N)n2nc(C(F)(F)F)nc2n1	-3.1% (inactive)	
Cc1ccccc1C(=O)NC(C(N)=O)P(=O)(OC(C)C)OC(C)C (stereo unspecified)	-2.5% (inactive)	
O=C(/C=C/Nc1ccccc1)c1ccccc1	-0.7% (inactive)	
CSc1cccc(NC(=O)c2cc(S(=O)(=O)N3CCCC3)cn2C)c1	8.5% (inactive)	
CC(C)c1ccc(C2NC(=S)NC3=C2C(=O)CC(C)(C)C3)cc1 (stereo unspecified)	-9.1% (inactive)	
COc1ccc(CN(C(=O)c2cc(=O)c3cc(C)cc(C)c3o2)C2CCS(=O)(=O)C2)cc1 (stereo unspecified)	0% (inactive)	
COc1ccc(Nc2nc(-c3c(C)nc4ncccn34)cs2)cc1	55.6% (active)	
CCc1cccc(CC)c1NC(=O)c1cccc(N)c1	2.5% (inactive)	
CC1CN(C(=O)CCCN2C(=O)c3ccccc3C2=O)CC(C)O1 (stereo unspecified)	-7.3% (inactive)	
COc1ccc(Br)cc1C1CC(=O)N2CN(C)CSC2=C1C#N (stereo unspecified)	87.7% (inactive)	25.1
Cc1ccc(NC(=O)CN(C)c2ccc(S(=O)(=O)N3CCCC3)cn2)cc1	-2.9% (inactive)	
N#Cc1c(N)sc(=S)c2c1CCN(Cc1ccccc1)C2	52.4% (active)	
Cc1cc2ccccn2c1C(=O)c1ccc(NN)c([N+](=O)[O-])c1	9.5% (inactive)	

From PubChem BioAssay AID2073 (Sanford-Burnham Center for Chemical Genomics, 2009)
